aDG glyco act: alpha-DG glycosylation activation. Pro5-aDG cells, alpha-DG glycosylation AlphaScreen (IIH6); 0% Pro5, 100% B10-LARGE cell signal. activation, % at 10 µM. hit rate 0.22% among 360,000. AID 624168;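 active = activation of at least 8% versus controls, or a plate z-score of at least 8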;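 note: Pro5 are CHO cells carrying HIG-tagged alpha-DG that lacks glycosylation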
ADAM10 inh: inhibitors of human ADAM10; hit rate 0.62% among 370,000; AID 720582; inhibition, % at 7 µM; O14672; recombinant ADAM10, EDANS/DABCYL FRET peptide cleavage, 3 h;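 active = inhibition above a per-campaign cutoff equal to the mean of compounds falling between control-based bounds plus 3 SD, cut at about 20% in these data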;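 note: 0% = DMSO wells while the 100% control is not disclosed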
NR3A LBD binder: modulates the human NR3A ligand-binding domain | NR3A LBD differential scanning fluorimetry, Tm shift; 0% = protein alone, 100% = glycine-bound protein | Tm shift relative to glycine control, % at 25 µM | hit rate 2.5% among 340,000;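 active = melting temperature shift of at least 10% of the positive control shift, at one fixed dose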
FAS TE block: FAS thioesterase (human) inhibition | inhibition, % at 15 µM | P49327 | hit rate 0.67% among 360,000 | recombinant FAS-TE, OMFH fluorogenic substrate, fluorescence endpoint;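 active = compounds whose normalised, plate-corrected inhibition of enzyme fluorescence in the single-dose primary screen is 50% or more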;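 note: 0% = DMSO with enzyme and 100% = substrate without enzyme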
ADAM17 inh: inhibitors of human ADAM17; P78536; recombinant ADAM17, EDANS/DABCYL FRET peptide cleavage; inhibition, % at 6.95 µM; hit rate 0.83% among 370,000;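 active = inhibition above the mean of compounds lying between control limits plus 3 SD, set per campaign, cut at about 8.5% in these data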;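 note: 0% = DMSO-only wells as the low control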
* = called active by the depositor; i = inactive; · = no result given. In the library only some 4% were active in any assay of this set; here they are far more common.

SMILES | aDG glyco act | ADAM10 inh | NR3A LBD binder | FAS TE block | ADAM17 inh
CCOC(=O)/C(=N\Nc1cc(C(F)(F)F)ccc1Cl)N(CC)CC | 0 | 4 | 15* | 15 | 4
COc1ccc(-c2nnc(SCC(=O)N/N=C/c3ccccc3C(=O)O)n2-c2ccccc2)cc1 | 0 | 12 | -2 | -13 | 5
CC(C)(C)c1ccc(C(=O)Nc2ccc(S(=O)(=O)Nc3cnc4ccccc4n3)cc2)cc1 | 0 | 3 | 13* | -44 | -11
COc1cccc(NCc2cc(=O)oc3cc(-c4ccccc4)c(O)cc23)c1 | 1 | -15 | 28* | -1 | -3
CC(C)C(C)(C#N)NC(=O)CSc1nc(C2CCCCC2)n(-c2ccccc2)n1 (configuration not stated) | 0 | -1 | -2 | 2 | 2
O=C(N/N=C\C=C\c1ccco1)c1cc(-c2ccc3ccccc3c2)n[nH]1 | 0 | 1 | 15* | 6 | 1
COCCCN(CC(=O)NCc1ccccc1)S(=O)(=O)c1ccc(C)cc1 | 0 | -9 | 1 | -1 | 1
O=C(NC(=S)Nc1nc(-c2ccccc2)cs1)c1cccs1 | 0 | 3 | 28* | 12 | 5
Cc1ccc(CSc2nnc(SCC(=O)N/N=C/c3c(C)nn(-c4ccccc4)c3C)s2)cc1 | 1 | 7 | -5 | 0 | 3
Cc1nn(CCCC(=O)NCCc2ccccc2)c(C)c1[N+](=O)[O-] | 0 | -2 | 0 | 40 | -2
CC(C)NC(=O)Nc1ccc2c(c1)C(=O)N([C@H](C)CO)C[C@H](C)[C@@H](CN(C)S(=O)(=O)c1cccs1)O2 | 0 | 1 | 0 | -8 | 3
CCOc1ccccc1-n1c(SCC(=O)N(CC)CC)nnc1-c1ccccn1 | 0 | -10 | 1 | -8 | -4
O=C(O)c1ccccc1-c1ccc(/C=c2\sc3nc4cc(Br)cnc4n3c2=O)o1 | 0 | · | 16* | -5 | ·
COc1ccc(OC)c(NC(=O)COC(=O)CCC2CCCC2)c1 | 0 | -2 | 2 | 16 | 1
COC(=O)c1ccccc1N=Nc1c(N)n[nH]c1N | 0 | 1 | 3 | -6 | 1
CCOc1ccc(S(=O)(=O)N2CCN(C(=O)Cc3ccc(S(=O)(=O)N4CCOCC4)s3)CC2)cc1 | 0 | -8 | -2 | 23 | -2
O=C(Nc1ccc(Cl)cc1)OCc1ccccn1 | 0 | -1 | 22* | 2 | -7
Cc1ccc2nc(SCC(=O)c3c(C)[nH]c4ccccc34)[nH]c2c1 | 0 | 11 | 12* | 9 | 5
Nc1ccc(C(=O)N/N=C\C=C\c2ccc([N+](=O)[O-])cc2)cc1 | 0 | 3 | 15* | -1 | 6
Cc1nn(CCC#N)c(NC(=O)c2ccc(Cl)cc2Cl)c1P(=O)(Nc1ccc([N+](=O)[O-])cc1)N1CCOCC1 (configuration not stated) | 0 | 1 | 5 | 52* | -3
Cc1nc(NC(=O)C2CC2)sc1C(=O)Nc1cccc(Cl)c1 | 0 | -5 | -10 | 10 | 0
O=C(Nc1cccc(-c2cn3ccccc3n2)c1)c1cc2ccccc2oc1=O | 0 | 9 | 1 | 0 | -5
O=C(c1ccc([N+](=O)[O-])cc1)N1CCSC1c1ccc(Br)cc1 (configuration not stated) | 0 | -3 | -2 | 46 | 3
CC1Cc2nc(SCC(=O)NCc3ccco3)n(-c3ccccc3)c(=O)c2S1 (configuration not stated) | 0 | -6 | -2 | -6 | 3
Cc1cnc(C(=O)OCC(=O)Nc2ccccc2[N+](=O)[O-])cn1 | 0 | 10 | 11* | -2 | 5
SMILES | aDG glyco act | ADAM10 inh | NR3A LBD binder | FAS TE block | ADAM17 inh
O=C(CCCCn1c(=O)[nH]c2ccsc2c1=O)NCCc1ccccc1 | 0 | 3 | -1 | -4 | 2
COc1ccc(C(=O)Nc2nnc(-c3ccccc3)s2)cc1 | 0 | 3 | 0 | -1 | -2
CS(=O)(=O)c1ccc(Nc2nc(C(N)CCc3ccccc3)cs2)cc1 (configuration not stated) | 0 | -23 | · | -4 | -7
COc1ccc(NC(=O)COc2cccc(-n3cnnn3)c2)cc1 | 0 | 6 | 15* | 1 | -2
Nc1ccc2nc(-c3ccc(-c4nc5ccc(N)cc5[nH]4)cc3)[nH]c2c1 | · | -24 | 18* | · | -12
S=C(NCc1ccc(Cl)cc1)Nc1ccc(Cl)cc1Cl | 0 | 13 | 1 | -3 | 2
Cc1ccc(N(CC(=O)N/N=C/c2ccc(OC3CSC3)cc2)S(=O)(=O)c2ccccc2)cc1 | 0 | 1 | 0 | 42 | -2
Nc1nonc1-n1nnc(C(=O)N/N=C/c2cccnc2)c1CSc1ccc(Cl)cc1 | 0 | 2 | 12* | 14 | -3
O=C(COc1cccc(-n2cnnn2)c1)Nc1ccccc1 | 0 | -7 | -47 | 18 | -1
O=[N+]([O-])c1cccc(/C=N/Nc2cc(Cl)nc(-c3ccccc3)n2)c1 | 3 | 0 | 28* | 30 | -1
Cc1nc2sccn2c1-c1csc(NCc2ccccc2)n1 | 5.9* | 4 | 4 | -4 | -1
CC(=O)N1CCN(c2ccc(NC(=O)c3ccc(Cl)c([N+](=O)[O-])c3)cc2)CC1 | 0 | 2 | 15* | 9 | 2
COc1ccc(NC(=O)c2ccc3[nH]c(C)c(C)c3c2)c(OC)c1 | 0 | -14 | 15* | 3 | -2
CCCCN1CN(Cc2ccco2)CNC1=S | 0 | -2 | 0 | -6 | -3
CC(=O)NCC(=O)OCc1ccc([N+](=O)[O-])cc1 | 0 | 0 | 3 | -4 | -3
O=C(c1cnn2c(C(F)(F)F)cc(-c3ccccc3)nc12)N1CCCc2ccccc21 | 0 | -8 | -1 | -8 | -4
Fc1cccc(F)c1/C=N/Nc1ccccn1 | 0 | -8 | -14 | -3 | -4
O=C(O)CCC(=O)NNC(=O)COc1cccc(Cl)c1 | 0 | -3 | 1 | -4 | -2
